{
  "source": "the supplement of paper PMC8728848",
  "binders": {"B1": {"name": "Epa10 (protein)", "chain": "MNEKIFRYLTLLFLFELARSLPVEDKLNIKKVFEKRAVDFTPFAHYPRPEGCSSPPNSVSVGLHMNLYNYPYLYVKPSTKGMFTNDTNSDADGETDGDSAGGIEGRAGQCWNPEYQDPNFPRFGYKQYGEFGASDNVNGDISWDHNEFTEGCKPVLAALPPGYNYPDEITFSNFTMVLSGYFKPKTSGVYKFELKADDFILFNFGAKNAFECCNREESIDNFGPYVAYAMWPNQADQELEVYLFEDSYYPLRLFYNNRDYHSKFKIGFYPPGQTTITFDFDGYLFMLDDTGNECRDSIRYRTVCDDKVVDDTTYSTRYSTSMVPGGGSDVITIYYIRMKCEEEDCLGQWDPINNVCYSPDDCADDGGYWNGQMCDQSCKLEGGIVNPDTGDCDKSCIESGGFLDENGNCDTTCRDDGGMLVEGQCDYQCKEAGGILVGDHCDTTCVDSGGKLNEDGTCDHSCRDQGGQLDENGECDTSCKDSGGMLIEGECDTSCKDEGGQLDDNNECINHCKDQGGIIDENGNCDTSCKDSGGKLDESGACDTSCRDDGGIIDENGNCNTTCRDDGGIIVGDHCDTSCRDAGGILIEDHCDTTCRDSGGKLNEDGTCDHSCRDQGGQLDENGKCDYSCKNGGGKLDEDGNCDMSCKENGGKLDENGDCDLSCKEDGGKLDGNGDCDYSCKEEGGVIDESGNCNTTCKDSGGQIIDGECNYGCIEVGGVVIDGECDTSCIDSGGILDGDGNCDRSCIESGGVLEDGACNTTCRDSGGQLNVDGTCDTSCRDDGGMLVEGQCDYQCKEAGGILEDGECVFPPTSSSTSETSSTTDQSSLQSDDSSMESSSTPMDSSTIESSSSEIITSESESESVPIASSSSEVMTSESESESIPILTSSSEIPIASSSSEIPVASSSSEIIIPESESESVPVASSSSEIPIASSSSEIPVASSSSEIPVASSSSEIIIPESESESIPIESTSSEAVSSRSESDSSYPTPTPTTTTITTWPNPIQPTTSNSSPIVSSSTETPGIAESSSRISDLESSRRTSILGDDRTRTRTTITSTITEDGQIITITTTVTGFVPEPTGETEGNGSDDENPENPIENNTDENEFLDPEFTDDIPDDPAGPEDNGNGPVNPEQGNDNDPVNLEDSGNNGAVNPEQAPVNDEDNGGNDPVNPEQDNNNGPANPGQDSTNGSGNSDQIDNNPPTPEENAGDGNSNGNDPADPSRRTSILGDERTRASPGGTSQPTGANGNVNGNSPGANVNGGGTGNSNNNNNNNNNNNNGNAPNGGDGSNGDANQGPSRRTSLLGDERTRAGQAAPTGGSSPDNGIAGDTSNNGGAIVSQQVDDGGAGSPRRTSILGDVRSRTTLNGEVLNFEGSGVRRAVAGNLALPLMMVGLVFNL"}},
  "assay_in_all_cases": "glycan array binding signal (z-score within array); higher = stronger binding",
  "settings_in_all_cases": "glycan notation: IUPAC condensed, linker removed",
  "key": {"[1]": {"biological_target": "Fuc(a1-2)Gal(b1-3)GlcNAc(b1-3)[Neu5Ac(a2-6)Gal(b1-4)GlcNAc(b1-6)]Gal(b1-4)Glc", "procedure,_shortened": "(§1)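 Glycan array data came from 3228 arrays in the Consortium for Functional Glycomics database, and only arrays with an available protein sequence were kept. Glycan names were put into IUPAC-condensed notation, and columns mapping to the same glycan were averaged. The binding signal is a within-array Z-score, averaged across arrays of one protein sequence run at different concentrations or buffers and across linkers. A negative Z-score can be read as non-binding.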"}, "[2]": {"biological_target": "Fuc(a1-2)Gal(b1-3)[Fuc(a1-4)]GlcNAc", "procedure,_shortened": "as §1"}, "[3]": {"biological_target": "Fuc(a1-2)Gal(b1-4)GlcNAc(b1-6)GalNAc", "procedure,_shortened": "as §1"}, "[4]": {"biological_target": "Fuc(a1-2)Gal(b1-4)GlcNAc6S", "procedure,_shortened": "as §1"}, "[5]": {"biological_target": "Fuc(a1-2)[Gal(a1-3)]Gal(b1-3)GalNAc(b1-3)Gal(a1-4)Gal(b1-4)Glc", "procedure,_shortened": "as §1"}, "[6]": {"biological_target": "Fuc(a1-2)[Gal(a1-3)]Gal(b1-4)Glc", "procedure,_shortened": "as §1"}, "[7]": {"biological_target": "Fuc(a1-2)[Gal(a1-3)]Gal(b1-4)GlcNAc(b1-6)GalNAc", "procedure,_shortened": "as §1"}, "[8]": {"biological_target": "Fuc(a1-2)[GalNAc(a1-3)]Gal(b1-3)GalNAc(a1-3)[Fuc(a1-2)]Gal(b1-4)GlcNAc", "procedure,_shortened": "as §1"}, "[9]": {"biological_target": "Fuc(a1-2)[GalNAc(a1-3)]Gal(b1-4)[Fuc(a1-3)]GlcNAc(b1-3)GalNAc", "procedure,_shortened": "as §1"}, "[10]": {"biological_target": "Fuc(a1-3)[Gal(b1-4)]GlcNAc6S", "procedure,_shortened": "as §1"}, "[11]": {"biological_target": "Gal(a1-3)Gal(b1-4)[Fuc(a1-3)]GlcNAc(b1-2)Man(a1-3)[Gal(a1-3)Gal(b1-4)[Fuc(a1-3)]GlcNAc(b1-2)Man(a1-6)]Man(b1-4)GlcNAc(b1-4)GlcNAc", "procedure,_shortened": "as §1"}, "[12]": {"biological_target": "Gal(a1-4)Gal(b1-3)GlcNAc(b1-2)Man(a1-3)[Gal(a1-4)Gal(b1-3)GlcNAc(b1-2)Man(a1-6)]Man(b1-4)GlcNAc(b1-4)GlcNAc", "procedure,_shortened": "as §1"}, "[13]": {"biological_target": "Gal(a1-4)Gal(b1-4)GlcNAc(b1-2)Man(a1-3)[Gal(a1-4)Gal(b1-4)GlcNAc(b1-2)Man(a1-6)]Man(b1-4)GlcNAc(b1-4)GlcNAc", "procedure,_shortened": "as §1"}, "[14]": {"biological_target": "Gal(a1-4)Gal(b1-4)GlcNAc(b1-3)Gal(b1-4)Glc", "procedure,_shortened": "as §1"}, "Gal(b1-3)Gal(b1-4)GlcNAc": {"biological_target": "Gal(b1-3)Gal(b1-4)GlcNAc", "procedure,_shortened": "as §1"}, "Gal(b1-3)GalNAc": {"biological_target": "Gal(b1-3)GalNAc", "procedure,_shortened": "as §1"}, "[15]": {"biological_target": "Gal(b1-3)GalNAc(a1-3)[Fuc(a1-2)]Gal(b1-4)Glc", "procedure,_shortened": "as §1"}, "[16]": {"biological_target": "Gal(b1-3)GalNAc(a1-3)[Fuc(a1-2)]Gal(b1-4)GlcNAc", "procedure,_shortened": "as §1"}, "Gal(b1-3)GalNAc(b1-3)Gal": {"biological_target": "Gal(b1-3)GalNAc(b1-3)Gal", "procedure,_shortened": "as §1"}, "[17]": {"biological_target": "Gal(b1-3)GalNAc(b1-3)Gal(a1-4)Gal(b1-4)Glc", "procedure,_shortened": "as §1"}, "[18]": {"biological_target": "Gal(b1-3)GalNAc(b1-4)Gal(b1-4)Glc", "procedure,_shortened": "as §1"}, "[19]": {"biological_target": "Gal(b1-3)GalNAc(b1-4)[Neu5Ac(a2-3)]Gal(b1-4)Glc", "procedure,_shortened": "as §1"}, "[20]": {"biological_target": "Gal(b1-3)GlcNAc(b1-3)Gal(b1-4)GlcNAc(b1-3)Gal(b1-4)GlcNAc(b1-2)[Gal(b1-3)GlcNAc(b1-3)Gal(b1-4)GlcNAc(b1-3)Gal(b1-4)GlcNAc(b1-6)]Man(a1-6)[Gal(b1-3)GlcNAc(b1-3)Gal(b1-4)GlcNAc(b1-3)Gal(b1-4)GlcNAc(b1-2)Man(a1-3)]Man(b1-4)GlcNAc(b1-4)[Fuc(a1-6)]GlcNAc", "procedure,_shortened": "as §1"}, "[21]": {"biological_target": "Gal(b1-3)[Fuc(a1-4)]GlcNAc(b1-3)Gal(b1-4)[Fuc(a1-3)]GlcNAc", "procedure,_shortened": "as §1"}, "[22]": {"biological_target": "Gal(b1-3)[Neu5Ac(a2-6)]GalNAc", "procedure,_shortened": "as §1"}, "[23]": {"biological_target": "Gal(b1-4)GlcNAc(b1-2)Man(a1-3)[Gal(b1-4)GlcNAc(b1-2)Man(a1-6)][Gal(b1-4)GlcNAc(b1-4)]Man(b1-4)GlcNAc(b1-4)[Fuc(a1-6)]GlcNAc", "procedure,_shortened": "as §1"}, "[24]": {"biological_target": "Gal(b1-4)GlcNAc(b1-2)[Gal(b1-4)GlcNAc(b1-6)]Man(a1-6)[GlcNAc(b1-4)][Gal(b1-4)GlcNAc(b1-2)[Gal(b1-4)GlcNAc(b1-4)]Man(a1-3)]Man(b1-4)GlcNAc(b1-4)[Fuc(a1-6)]GlcNAc", "procedure,_shortened": "as §1"}, "[25]": {"biological_target": "Gal(b1-4)GlcNAc(b1-3)Gal(b1-4)Glc", "procedure,_shortened": "as §1"}, "[26]": {"biological_target": "Gal(b1-4)GlcNAc(b1-6)[Gal(b1-3)]GalNAc", "procedure,_shortened": "as §1"}, "[27]": {"biological_target": "Gal(b1-4)GlcNAc(b1-6)[Gal(b1-4)GlcNAc(b1-3)]GalNAc", "procedure,_shortened": "as §1"}},
  "note": "This excerpt belongs to a sample that is enriched for the strongest signals.",
  "data": [
    {"binder": "B1", "values": [
      {"measurement": "glycan array binding signal (z-score)", "setting": "[1]", "result": -0.195},
      {"measurement": "glycan array binding signal (z-score)", "setting": "[2]", "result": -0.222},
      {"measurement": "glycan array binding signal (z-score)", "setting": "[3]", "result": -0.172},
      {"measurement": "glycan array binding signal (z-score)", "setting": "[4]", "result": -0.198},
      {"measurement": "glycan array binding signal (z-score)", "setting": "[5]", "result": -0.256},
      {"measurement": "glycan array binding signal (z-score)", "setting": "[6]", "result": -0.272},
      {"measurement": "glycan array binding signal (z-score)", "setting": "[7]", "result": -0.16},
      {"measurement": "glycan array binding signal (z-score)", "setting": "[8]", "result": -0.215},
      {"measurement": "glycan array binding signal (z-score)", "setting": "[9]", "result": -0.113},
      {"measurement": "glycan array binding signal (z-score)", "setting": "[10]", "result": -0.223},
      {"measurement": "glycan array binding signal (z-score)", "setting": "[11]", "result": 0.134},
      {"measurement": "glycan array binding signal (z-score)", "setting": "[12]", "result": 3.35},
      {"measurement": "glycan array binding signal (z-score)", "setting": "[13]", "result": 1.46},
      {"measurement": "glycan array binding signal (z-score)", "setting": "[14]", "result": 1.2},
      {"measurement": "glycan array binding signal (z-score)", "setting": "Gal(b1-3)Gal(b1-4)GlcNAc", "result": 4.92},
      {"measurement": "glycan array binding signal (z-score)", "setting": "Gal(b1-3)GalNAc", "result": 3.84},
      {"measurement": "glycan array binding signal (z-score)", "setting": "[15]", "result": 3.03},
      {"measurement": "glycan array binding signal (z-score)", "setting": "[16]", "result": 3.87},
      {"measurement": "glycan array binding signal (z-score)", "setting": "Gal(b1-3)GalNAc(b1-3)Gal", "result": 6.03},
      {"measurement": "glycan array binding signal (z-score)", "setting": "[17]", "result": 4.11},
      {"measurement": "glycan array binding signal (z-score)", "setting": "[18]", "result": 17},
      {"measurement": "glycan array binding signal (z-score)", "setting": "[19]", "result": 4.18},
      {"measurement": "glycan array binding signal (z-score)", "setting": "[20]", "result": 0.117},
      {"measurement": "glycan array binding signal (z-score)", "setting": "[21]", "result": -0.254},
      {"measurement": "glycan array binding signal (z-score)", "setting": "[22]", "result": 3.73},
      {"measurement": "glycan array binding signal (z-score)", "setting": "[23]", "result": -0.267},
      {"measurement": "glycan array binding signal (z-score)", "setting": "[24]", "result": 0.014},
      {"measurement": "glycan array binding signal (z-score)", "setting": "[25]", "result": -0.234},
      {"measurement": "glycan array binding signal (z-score)", "setting": "[26]", "result": 2.59},
      {"measurement": "glycan array binding signal (z-score)", "setting": "[27]", "result": 0.208}
    ]}
  ]
}
